Screening results from PubChem BioAssay.
Shown are actives, neighbours in structure and some others; about 6.2% of the full set was active somewhere.
Luc counter: Counterscreen for Luciferase (Kinase-Glo TM) Inhibition; Luciferin 4-monooxygenase (Photuris pensylvanica), Q27757; Kinase-Glo luciferase, ATP luminescence, 8 min; Potency, µM (titrated, usually from 38.3 µM), most hits filed as inhibitors; hit rate 0.28% among 200,000; AID 1379, 2008; note: nearly all actives have a fitted effect of over 60% in size
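Substrate mix (final 50 mM imidazole pH 7.2, 50 mM KCl, 7 mM MgCl2, 10 uM ATP, 0.01% Tween 20, 0.05% BSA) plus pin-tool compound, then Kinase-Glo detection mix; 8 min ambient, luminescence read.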
RORgamma inh: qHTS for inhibitors of ROR gamma transcriptional activity; Nuclear receptor ROR-gamma (Mus musculus), P51450; Potency, µM (series often up to 53.6 µM), most hits filed as inhibitors; AID 2551, 2010; hit rate 5.4% among 310,000; Drosophila S2 Gal4-RORgamma UAS-luciferase reporter, 20 h; note: nearly all actives have a fitted effect of over 60% in size
Target sequence (P51450 whole entry, looked up, the tested form may be a part): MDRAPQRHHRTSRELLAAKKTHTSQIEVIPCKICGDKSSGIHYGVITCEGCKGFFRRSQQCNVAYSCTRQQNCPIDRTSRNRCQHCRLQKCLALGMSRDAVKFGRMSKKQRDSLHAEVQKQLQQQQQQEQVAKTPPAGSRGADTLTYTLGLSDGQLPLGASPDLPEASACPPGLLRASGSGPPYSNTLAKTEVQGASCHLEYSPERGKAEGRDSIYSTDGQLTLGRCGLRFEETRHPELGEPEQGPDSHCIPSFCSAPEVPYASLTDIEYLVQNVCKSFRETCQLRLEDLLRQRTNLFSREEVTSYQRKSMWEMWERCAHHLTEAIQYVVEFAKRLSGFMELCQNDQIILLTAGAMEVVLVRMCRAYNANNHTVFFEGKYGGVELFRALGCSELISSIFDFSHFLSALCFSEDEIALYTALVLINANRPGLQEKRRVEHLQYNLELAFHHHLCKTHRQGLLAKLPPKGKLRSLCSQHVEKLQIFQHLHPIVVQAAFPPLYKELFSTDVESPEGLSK
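Drosophila S2 cells stably expressing Gal4-DBD/mouse RORγ fusion under metallothionein promoter plus UAS-luciferase; compound 1 h, then 700 uM CuSO4 induction for 20 h at ambient temperature; inhibition read as reduced luminescence.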
VP16 counter: VP16 counterscreen qHTS for inhibitors of ROR gamma transcriptional activity. Drosophila S2 Gal4-VP16 UAS-luciferase, luminescence, 20 h. Potency, µM (highest dose often 53.6 µM), actives largely listed as inhibitors. hit rate 3.5% among 310,000. AID 2546, 2010;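 note: Gal4-VP16 expression switched on by copper sulfate through the metallothionein promoter; nearly all actives have a fitted effect of over 50% in size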
Numbers stand for hits; n = inactive; u = inconclusive; x = no result given; [ ] = remark or other dose. Calls come from the whole dose curve; as a rule, active = well fitted curve in the direction sought with a large enough effect; inconclusive = small, poorly fitted or top-dose-only effect, or another doubt; inactive = no such curve, though single readings can be large; an effect the other way counts as inactive or inconclusive.

SMILES | Luc counter | RORgamma inh | VP16 counter
CC(=O)N(CCC1(c2ccc(C)cc2)CCOC(C(C)C)C1)Cc1ccco1 (stereo not given) | x | n | n
CCOC(=O)C(CC)(CC)/C(C)=N/NC(=O)CC#N | n | n | n
CCOc1cccc(/C=N/NC(=O)c2ccc3c(c2)OCCO3)c1O | x | 0.4µM | 0.63µM
CCn1nc(C)cc1C(=O)NC1CC(C)(C)Cc2c1cnn2-c1cccc(F)c1 (stereo not given) | x | u | n
COc1ccc(CC(=O)NCc2ccc3c(c2)cc(C)n3C)cc1 | n | n | n
CCN(CC)S(=O)(=O)c1ccc(N/N=C(\C)c2ccc(OC)cc2O)nc1 | x | 0.708µM | 2.51µM
CCOc1ccc(NC(C(=O)Nc2cccc(C(C)=O)c2)c2ccccc2)cc1 (stereo not given) | n | u | n
CC1CCCC(N2CCN(C(=O)c3cccc(F)c3)CC2)C1 (stereo not given) | n | n | n
O=S(=O)(NCc1ccccn1)c1ccccn1 | x | 11.2µM | n
CCCc1noc(-c2cccc([N+](=O)[O-])c2)n1 | n | n | n
Cc1ccc(CNc2cc(C(=O)O)ccc2Cl)s1 | x | n | n
CCOC(=O)C(C(=O)Nc1nc2ccccc2s1)C1CCCCC1 (stereo not given) | n | 5µM | n
CS(=O)(=O)N(CC(=O)NC1CCCCC1)Cc1ccc(F)cc1 | n | n | n
O=C(OCn1ncc(Br)c(Br)c1=O)c1c(F)cccc1F | n | 3.55µM | 4.47µM
Nc1ccc2c(c1)C(=O)c1ccccc1C2=O | x | u | n
CC1CCC(C(C)C)C(O)C1 (stereo not given) | n | n | n
Cc1ccccc1C(=O)NC(=S)NCC(=O)c1ccccc1 | n | 11µM | u
CC[C@H](C)[C@@H](CN[C@H](CCCCNC)CNC)NCC1CCCC1 | x | n | n
CCOC(=O)c1c(C)oc2c1c(CN1CCN(C(=O)OCC)CC1)c(O)c1ccccc12 | n | n | n
COc1ccc(C(=O)Oc2cccc(Nc3ncnc4ccccc34)c2)cc1OC | n | n | u
Cc1nc2ccccc2c(=O)n1/N=C/c1ccc(F)cc1 | x | n | n
O=c1oc2ccccc2c(Nc2cccc3ccccc23)c1[N+](=O)[O-] | n | u | u
CCOCCCN(C(=O)c1snc(C(N)=O)c1N)C(C(=O)NC1CCCC1)c1ccc(O)c(OC)c1 (stereo not given) | x | n | n
CC(C)(C)c1nnc(NC(=O)c2cccs2)s1 | n | 18µM | u
COc1ccc(-c2nc3c(c4c2CC(C)OC4)CN(CCC(C)C)CC3)cc1 (stereo not given) | x | n[10 µM] | n[10 µM]
SMILES | Luc counter | RORgamma inh | VP16 counter
CCCCC(=O)NC(=S)Nc1cccc(Cl)c1N1CCCCC1 | n | 1.6µM | 5µM
O=C(c1ccccc1SCc1ccc(F)cc1)N1CCOCC1 | n | u | n
COC(=O)C1C2CC3c4[nH]c5cc(OC)ccc5c4CCN3CC2CC(OC)C1OC (stereo not given) | x | n | n
O=C(Cc1cccs1)NCc1cc(Cl)cc(Cl)c1 | x | n | n
C=CCNC(=O)C1CCN(c2c([N+](=O)[O-])cc(C(F)(F)F)cc2[N+](=O)[O-])CC1 | n | n | n
OCC(O)CN1CCCC1 (stereo not given) | x | n | n
CCCCCCCCCCCCCCCC(N)=O | n | n | n
CC(=O)C1=C(C)OC(N)=C(C#N)C1c1ccncc1 (stereo not given) | n | u | 17.8µM
COc1ccc(-c2nnc(SCC(=O)NNC(=O)c3ccc(C)cc3)o2)cc1 | n | n | n
Cc1ccc(-n2c(-c3ccc(Cl)cc3)n[nH]c2=S)c(C)c1 | x | 1.41µM | 1.12µM
COc1cccc(NC(=O)CCNC(=O)C2CCN(S(=O)(=O)c3ccc(F)cc3)CC2)c1 | x | n | n
COc1ccc(C2c3c(ncn(CCCO)c3=N)Oc3ccc4ccccc4c32)cc1OC (stereo not given) | x | n | n
COc1ccc(Cc2nnc(NC(=O)c3c(-c4ccccc4)noc3C)s2)cc1 | n | 16µM | u
CCOC(=O)N1CCN(c2ncnc3c2[nH]c2ccc(OC)cc23)CC1 | n | n | n
CCOc1ccc2nc(N(CCCN(C)C)C(=O)c3ccc(S(=O)(=O)N4CCc5ccccc5C4)cc3)sc2c1 | x | 10µM | u
O=C(Nc1ccc(N2CCCC2=O)cc1)c1cccc(F)c1 | 7.9µM | n | n
Cc1cc(C(F)(F)F)nn1CC(=O)NNC(=S)Nc1cccc(Cl)c1 | n | 11.2µM | u
C/C=C\C[C@H](C)[C@H](O)[C@H]1C(=O)N[C@@H](CC)C(=O)N(C)CC(=O)N(C)[C@@H](CC(C)C)C(=O)N[C@@H](C(C)C)C(=O)N(C)[C@@H](CC(C)C)C(=O)N[C@@H](C)C(=O)N[C@@H](C)C(=O)N(C)[C@@H](CC(C)C)C(=O)N(C)[C@@H](CC(C)C)C(=O)N(C)[C@@H](C(C)C)C(=O)N1C | n | n | n
Cc1ccc2c(c1)oc(=O)n2CC(=O)c1ccccc1 | x | n | n
CNCC[C@H](Oc1ccccc1OC)c1ccccc1 | n | n | n
FC(F)(F)c1cccc(NC(=S)NCCN2CCOCC2)c1 | n | n | n
CCN1CCCC1CNC(=O)c1ccc(Cc2nc3ccccc3[nH]2)cc1 (stereo not given) | n | x | x
CCN(CC)CCSc1nnc2c3ccccc3n(Cc3ccccc3)c2n1 | x | n | n
CC1CCC(C(=O)NC(C(=O)NCc2cccnc2)C(C)C)CC1 (stereo not given) | n | n | n
CCCCN1CNC(=S)N(CCc2ccccc2)C1 | n | 2.82µM | 4.47µM
SMILES | Luc counter | RORgamma inh | VP16 counter
CCNc1nc(NCC)nc(N/N=C(\C)c2ccc(OC)cc2)n1 | n | 7.1µM | u
O=C(NCc1ccco1)C12CC3CC(CC(C3)C1)C2 | n | n | n
CCCCOCCCNc1ncnc2c1[nH]c1ccccc12 | n | u | 10µM
CCOC(=O)Cn1nc(C)c(-c2ccccc2)c1N | n | n | n
CCOc1ccc(-c2cnc3n2CCC3)cc1 | n | 16µM | n
CCOC(=O)C(=Cc1ccc(Br)cc1)C(=O)OCC | x | 14µM | u
COc1ccc(C(=O)Nc2ccc(NC(=O)c3cnccn3)cn2)cc1 | n | n | n
O=C(OCc1nc2ccccc2[nH]1)C12CC3CC(CC(C3)C1)C2 | n | n | u
CCC(CC)C(=O)NCc1ccc2c(c1)cc(C)n2C | n | n | n
COc1ccc(OCC(=O)Nc2ccccc2N2CCCCC2)cc1 | x | u | n
Cc1occc1C(=O)N/N=C/c1c(O)ccc2ccccc12 | x | 4µM | 18µM
Cc1ccc2c(Cl)c(C(=O)N/N=C/c3cccn3C)sc2c1 | n | 1.26µM | 1.58µM
Cc1ccc(/C=C/C(=O)c2c(C)cc(C)[nH]c2=O)cc1 | n | u | u
COc1ccc(N2CCN(CCCn3c(=S)[nH]c4ccccc4c3=O)CC2)cc1 | x | 6.3µM | u
Cc1ccsc1/C=N/NC(=O)Cc1ccc(Cl)cc1 | x | n | n
COC(=O)c1sccc1NC(=S)Nc1cc(OC)ccc1OC | n | 11µM | u
